# In PubChem BioAssay AID1159580 (chemical genetic matrix, 2015):
# “And” between values parts separate entries of the source, which are not always exact repeats. Identical values can stand only once. Out of some 5,500 compounds screened, about 2,000 (36%) were called active. Inconclusive results (about 18%) are left out. The list shows a part of the results. Values without a mark were called inactive. Rule as the data show it: active = normalized growth mostly below about 0.91 (no sharp cut-off); inconclusive = no clear call, values can overlap the other calls; inactive = mostly above about 0.92.
# Experiment: chemical genetic growth profiling, strain panel (AID 1159580);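 also: tested at 20 µM; growth read once vehicle control cultures reached saturation at 30 °C; 1 = growth at the plate median or of vehicle wells; lower values mean less growth of the strain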
# Conditions: S. cerevisiae deletion strains, growth OD
compound,measurement,setting,value
O=[N+]([O-])c1cc([As](=O)(O)O)ccc1O,normalized growth,"locus YAL013W, strain DEP1, stronger effect = lower value",0.987
same,normalized growth,"locus YAL021C, strain ccr4, stronger effect = lower value",0.965
same,normalized growth,"locus YAL026C, strain drs2, stronger effect = lower value",0.975
same,normalized growth,"locus YAL030W, strain snc1, stronger effect = lower value",0.971
same,normalized growth,"locus YBL061C, strain skt5, stronger effect = lower value",0.979
same,normalized growth,"locus YBR009C, strain hhf1, stronger effect = lower value",0.975
same,normalized growth,"locus YBR021W, strain FUR4, stronger effect = lower value",1.01
same,normalized growth,"locus YBR023C, strain chs3, stronger effect = lower value",0.986
same,normalized growth,"locus YBR171W, strain sec66, stronger effect = lower value",0.946
same,normalized growth,"locus YBR229C, strain ROT2, stronger effect = lower value",1
same,normalized growth,"locus YBR231C, strain swc5, stronger effect = lower value",0.946
same,normalized growth,"locus YBR279W, strain paf1, stronger effect = lower value",0.963
same,normalized growth,"locus YCL011C, strain gbp2, stronger effect = lower value",0.991
same,normalized growth,"locus YCL016C, strain dcc1, stronger effect = lower value",0.99
same,normalized growth,"locus YCL029C, strain bik1, stronger effect = lower value",0.914
same,normalized growth,"locus YCL069W, strain vba3, stronger effect = lower value",0.967
same,normalized growth,"locus YCR088W, strain abp1, stronger effect = lower value",0.975
same,normalized growth,"locus YDL005C, strain med2, stronger effect = lower value",0.972
same,normalized growth,"locus YDL035C, strain GPR1, stronger effect = lower value",1
same,normalized growth,"locus YDL040C, strain nat1, stronger effect = lower value",0.958
same,normalized growth,"locus YDL074C, strain BRE1, stronger effect = lower value",0.977
same,normalized growth,"locus YDL101C, strain DUN1, stronger effect = lower value",1
same,normalized growth,"locus YDL134C, strain PPH21, stronger effect = lower value",0.989
same,normalized growth,"locus YDL185W, strain tfp1, stronger effect = lower value",0.978
same,normalized growth,"locus YDL192W, strain arf1, stronger effect = lower value",0.214 (active)
same,normalized growth,"locus YDR001C, strain nth1, stronger effect = lower value",0.967
same,normalized growth,"locus YDR069C, strain doa4, stronger effect = lower value",0.945
same,normalized growth,"locus YDR101C, strain arx1, stronger effect = lower value",0.759 (active)
same,normalized growth,"locus YDR137W, strain rgp1, stronger effect = lower value",0.984
same,normalized growth,"locus YDR150W, strain NUM1, stronger effect = lower value",0.987
same,normalized growth,"locus YDR159W, strain sac3, stronger effect = lower value",0.978
same,normalized growth,"locus YDR162C, strain NBP2, stronger effect = lower value",0.962
same,normalized growth,"locus YDR195W, strain ref2",0.898
same,normalized growth,"locus YDR297W, strain sur2, stronger effect = lower value",0.971
same,normalized growth,"locus YDR318W, strain mcm21, stronger effect = lower value",0.0896 (active)
same,normalized growth,"locus YDR334W, strain swr1, stronger effect = lower value",0.958
same,normalized growth,"locus YDR335W, strain msn5, stronger effect = lower value",0.972
same,normalized growth,"locus YDR388W, stronger effect = lower value",0.112 (active)
same,normalized growth,"locus YDR392W, strain spt3, stronger effect = lower value",0.989
same,normalized growth,"locus YDR502C, strain sam2, stronger effect = lower value",0.247 (active)
same,normalized growth,"locus YEL003W, strain gim4, stronger effect = lower value",0.963
same,normalized growth,"locus YEL037C, strain rad23, stronger effect = lower value",0.953
same,normalized growth,"locus YEL061C, strain CIN8 (second series), stronger effect = lower value",0.971
same,normalized growth,"locus YEL061C, strain CIN8, stronger effect = lower value",0.993
same,normalized growth,"locus YER015W, strain faa2, stronger effect = lower value",0.958
same,normalized growth,"locus YER016W, strain bim1, stronger effect = lower value",0.997
same,normalized growth,"locus YER110C, stronger effect = lower value",0.566 (active)
same,normalized growth,"locus YER111C, strain swi4, stronger effect = lower value",0.949
same,normalized growth,"locus YER155C, strain BEM2 (second series), stronger effect = lower value",0.953
same,normalized growth,"locus YER155C, strain BEM2, stronger effect = lower value",0.998
same,normalized growth,"locus YER167W, strain BCK2, stronger effect = lower value",1.02
same,normalized growth,"locus YFR010W, strain ubp6, stronger effect = lower value",0.949
same,normalized growth,"locus YGL078C, strain dbp3, stronger effect = lower value",0.406 (active)
same,normalized growth,"locus YGL086W, strain mad1, stronger effect = lower value",0.0902 (active)
same,normalized growth,"locus YGL167C, strain pmr1, stronger effect = lower value",0.971
same,normalized growth,"locus YGL173C, strain kem1, stronger effect = lower value",0.964
same,normalized growth,"locus YGL227W, strain vid30, stronger effect = lower value",0.964
same,normalized growth,"locus YGL240W, strain doc1, stronger effect = lower value",0.946
same,normalized growth,"locus YGL248W, strain PDE1, stronger effect = lower value",0.992
same,normalized growth,"locus YGL253W, strain hxk2, stronger effect = lower value",0.963
same,normalized growth,"locus YGR078C, strain PAC10, stronger effect = lower value",0.958
same,normalized growth,"locus YGR135W, strain pre9, stronger effect = lower value",0.089 (active)
same,normalized growth,"locus YGR229C, strain SMI1, stronger effect = lower value",0.981
same,normalized growth,"locus YGR252W, strain gcn5, stronger effect = lower value",0.255 (active)
same,normalized growth,"locus YHR013C, strain ard1, stronger effect = lower value",0.986
same,normalized growth,"locus YHR027C, strain rpn1, stronger effect = lower value",0.972
same,normalized growth,"locus YHR030C, strain SLT2, stronger effect = lower value",0.998 and 1.06
same,normalized growth,"locus YHR079C, strain IRE1 (second series), stronger effect = lower value",0.791 (active)
same,normalized growth,"locus YHR079C, strain IRE1, stronger effect = lower value",1.09
same,normalized growth,"locus YHR094C, strain hxt1, stronger effect = lower value",0.25 (active)
same,normalized growth,"locus YHR129C, strain ARP1, stronger effect = lower value",0.999
same,normalized growth,"locus YHR142W, strain chs7, stronger effect = lower value",0.968
same,normalized growth,"locus YHR200W, strain rpn10, stronger effect = lower value",0.26 (active)
same,normalized growth,"locus YIL066C, strain RNR3, stronger effect = lower value",1.04
same,normalized growth,"locus YIL073C, strain SPO22, stronger effect = lower value",1.06
same,normalized growth,"locus YIL125W, strain kgd1, stronger effect = lower value",0.521 (active)
same,normalized growth,"locus YIR030C, strain dcg1, stronger effect = lower value",0.629 (active)
same,normalized growth,"locus YJL092W, strain hpr5, stronger effect = lower value",0.969
same,normalized growth,"locus YJL095W, strain BCK1 (second series), stronger effect = lower value",0.966
same,normalized growth,"locus YJL095W, strain BCK1, stronger effect = lower value",0.999 and 1.02
same,normalized growth,"locus YJL115W, strain asf1, stronger effect = lower value",0.962
same,normalized growth,"locus YJL129C, strain trk1, stronger effect = lower value",0.936
same,normalized growth,"locus YJL134W, strain LCB3, stronger effect = lower value",0.991
same,normalized growth,"locus YJL154C, strain vps35, stronger effect = lower value",0.945
same,normalized growth,"locus YJL164C, strain tpk1, stronger effect = lower value",1
same,normalized growth,"locus YJL166W, strain qcr8, stronger effect = lower value",0.977
same,normalized growth,"locus YJL168C, strain set2, stronger effect = lower value",0.453 (active)
same,normalized growth,"locus YJL187C, strain SWE1 (second series), stronger effect = lower value",1
same,normalized growth,"locus YJL187C, strain SWE1, stronger effect = lower value",0.964
same,normalized growth,"locus YJR043C, strain POL32, stronger effect = lower value",1.02
same,normalized growth,"locus YJR066W, strain TOR1, stronger effect = lower value",0.989
